Each structure is given as a SMILES string. Results filed as inconclusive are left out. Active and inactive are the calls of the source. Rule for the calls: active = hit-call score of the fitted dose curve at least 0.9, where 1 is the maximum; inconclusive = response in the unintended direction; inactive = score below 0.9.

This test can be described thus: Tanguay_ZF_120hpf_BRAI_legacy: (Legacy) Oregon State University Tanguay Lab 120 Hour Post-fertilization zebrafish Assay for Brain Malformation (AID 2283641). How it is done: Tanguay_ZF_120hpf_legacy is a whole embryo, multiplexed endpoint assay using zebrafish larvae exposed for 120 hours post fertilization on a 96-well plate.Tanguay_ZF_120hpf_BRAI_legacy is one of one assay component(s) measured or calculated from the Tanguay_ZF_120hpf_legacy assay. It is designed to make measurements of zebrafish development as detected with brightfield microscopy of developing zebrafish embryos.Data from the assay component Tanguay_ZF_120hpf_BRAI_legacy was analyzed into 1 assay endpoints. This assay endpoint, Tanguay_ZF_120hpf_BRAI_legacy, was analyzed in the positive analysis fitting direction relative to DMSO as the negative control and baseline of activity. Using a type of morphology reporter, gain-of-signal activity can be used to understand changes in developmentals as they relate to the whole embryo. To generalize the intended target to other relatable targets, this assay endpoint is annotated to the zebrafish development intended target family, where the subfamily is brain morphogenesis.
Zebrafish husbandry: Tropical 5D wild-type adult zebrafish were housed in at an approximate density of 1000 per 100 gallon tank at the Sinnhuber Aquatic Research Laboratory, Oregon State University, Corvallis, OR. Each tank was kept at standard laboratory conditions of 28C on a 14-h light/10-h dark photoperiod in fish water consisting of reverse osmosis water supplemented with a commercially available salt (Instant Ocean). Spawning funnels were placed into the tanks the night prior, and embryos were collected and staged. […] Ten microliters of each row of dilution plate 2 was added to 2 exposure plates. The final DMSO concentration used was 0.64% (vol/vol). Thirty-two embryos were also exposed to 5uM trimethyltin chloride (positive control). Plates were sealed to prevent evaporation and foil covered to reduce light exposure and kept in a 28C incubator. Embryos were statically exposed until 120 hpf. At 24 hpf, embryos were assessed for photomotor response using a custom photomotor response analysis tool (PRAT) and for developmental toxicity endpoints (MO24: mortality at 24 hpf, DP: developmental progression, SM: spontaneous movement, and NC: notochord distortion). At 120 hpf, locomotor activity was measured using Viewpoint Zebralab and assessed for 18 endpoints. Zebrafish acquisition and analysis program (ZAAP), a custom program designed to inventory, acquire, and manage zebrafish data, was used to collect developmental endpoints as either present or absent (i.e., binary responses were recorded). If mortality occurred for an embryo (at either 24 or 120 hpf), the non-mortality endpoints were not measured.
For the compound `CC(=O)O`, the outcome was inactive.
Same read-out and setting: under `CCc1cc(C2=C(C(=O)O)N(c3ccccc3C(F)(F)F)S(=O)(=O)c3ccccc32)cc2c1OCO2` stands “inactive”; under `c1ccc2occc2c1`, “inactive”; under `CCCCCCCC(=O)OC`, “inactive”.
Same read-out and setting: the value for `O=C(O)CC(O)(CC(=O)O)C(=O)O` was “inactive”.
Regarding `S=c1[nH]c2ccccc2s1`, the AC50 is 40.7 µM (active).
Regarding `C/C=C/C=C/C(=O)O`, the result was inactive.
For the compound `NC(=Nc1ccccc1)Nc1ccccc1`, the compound was called inactive.
On the same count and under the same terms, the value for `CN(C)CCCN1c2ccccc2Sc2ccc(Cl)cc21` was “inactive”; that for `CSc1ccc(Oc2ccc(S(N)(=O)=O)cc2CN(C)C)cc1C` was “inactive”; that for `Cn1cnc2c1c(=O)[nH]c(=O)n2C` was “inactive”.
`CC(C)NCC(O)c1ccc(O)c(O)c1` (stereo not given): the outcome was inactive.
For `CCCCCCCCCC[N+](C)(C)[O-]`, the call was inactive.
On the same count and under the same terms, the value for `COc1ccc(C(=O)Nc2nc3ccccc3c(NCc3ccccc3)c2C#N)cc1` was “inactive”.
Still for that read-out and setting: the value for `O=C1NC(=O)C(c2ccccc2)(c2ccccc2)N1` was “inactive”.
Still for that read-out and setting: the value for `COC(=O)[C@H]1[C@H]2C[C@@H]3c4[nH]c5cc(OC)ccc5c4CCN3C[C@H]2C[C@@H](OC(=O)c2cc(OC)c(OC)c(OC)c2)[C@@H]1OC` was “inactive”; that for `Cc1cc(Cc2ccc(N)c(C)c2)ccc1N` was “inactive”; that for `CC(=O)OCC(COC(C)=O)OC(C)=O` was “inactive”.
Consider `Cc1cc(SC2=C(O)C[C@@](CCc3ccc(N)cc3)(C(C)C)OC2=O)c(C(C)(C)C)cc1CO`, for which the outcome was inactive.
Still for that read-out and setting: the value for `O=C(N[C@@H](c1ccccc1)[C@@H]1CCCCN1)c1cccc(C(F)(F)F)c1Cl` was “inactive”; that for `CCN(CC)CCOc1ccc(C(=C(Cl)c2ccccc2)c2ccccc2)cc1` was “inactive”; that for `CC(=O)[C@@]1(O)CC[C@H]2[C@@H]3CCC4=CC(=O)CC[C@]4(C)[C@H]3CC[C@@]21C` was “inactive”.
Same read-out and setting: the value for `NCCOCCOCCN` was “inactive”; that for `CCCC(=O)O` was “inactive”; that for `COc1ccc(OC(F)(F)F)cc1CN[C@H]1CCCN[C@H]1c1ccccc1` was “inactive”.
Regarding `CCCCCCCCCCCCCCOS(=O)(=O)O`, the AC50 is 10.4 µM (active).
With `CN(C)CCCN(C)CCCN(C)C`, the call was inactive.
Take `CC(C)(C)c1ccccc1`: the outcome was inactive.
The same measure, in the same setting: the value for `O=C(O)c1[nH]n(-c2ccc(S(=O)(=O)O)cc2)c(=O)c1N=Nc1ccc(S(=O)(=O)O)cc1` was “inactive”; that for `C#CC(O)C(CC)CCCC` (stereo not given) was “inactive”; that for `O=C1O[C@H]([C@H](O)CO)C(O)=C1O` was “inactive”.
On the same count and under the same terms, the value for `CC(C)COC(=O)CCCCC(=O)OCC(C)C` was “inactive”; that for `O=Cc1ccccc1C=O` was “inactive”.
The same measure, in the same setting: under `CO[C@@H]1COCC[C@@H]1N[C@@H]1CC[C@@](C(=O)N2CCc3ncc(C(F)(F)F)cc3C2)(C(C)C)C1` stands “inactive”; under `O=C(O)CN(CC(=O)O)CC(=O)O`, “inactive”; under `NC=O`, “inactive”.
On to `C/C=C/c1ccc(OC)cc1`, for which the outcome was inactive.
On the same count and under the same terms, the value for `CC1(C)C(=O)NC(=O)N1CO` was “inactive”; that for `O=C1c2c(O)cccc2Cc2cccc(O)c21` was “inactive”.
Same read-out and setting: under `Cc1ccc(-c2cc(C(F)(F)F)nn2-c2ccc(S(N)(=O)=O)cc2)cc1` stands “inactive”.

The values above are taken from PubChem BioAssay (EPA / NIEHS).
